Measurements from PubChem BioAssay AID1159580 (chemical genetic matrix, 2015).
Screen size: about 5,500 compounds; about 2,000 (36%) were called active. Inconclusive results (about 18%) are left out. The list shows a part of the results. Values without a mark were called inactive. No stated cut-off is given here; in the data, active means normalized growth mostly below about 0.91 (no sharp cut-off); inconclusive means no clear call, values can overlap the other calls; inactive means mostly above about 0.92.

Test: chemical genetic growth profiling, strain panel (AID 1159580);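 further: tested at 20 µM; growth read once vehicle control cultures reached saturation at 30 °C; 1 = growth at the plate median or of vehicle wells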
Settings: growth OD
[1] = S. cerevisiae deletion strains, locus YDR150W, strain NUM1, stronger effect = lower value
[2] = S. cerevisiae deletion strains, locus YNL153C, strain GIM3, stronger effect = lower value
[3] = S. cerevisiae deletion strains, locus YPL055C, strain LGE1, stronger effect = lower value
[4] = S. cerevisiae deletion strains, locus YDL101C, strain DUN1, stronger effect = lower value
[5] = S. cerevisiae deletion strains, locus YHR030C, strain SLT2, stronger effect = lower value

## Oc1ccc(-c2nc(-c3ccc(F)cc3)c(-c3ccncc3)[nH]2)cc1
S. cerevisiae deletion strains, locus YAL040C, strain CLN3, stronger effect = lower value
  normalized growth: 0.975
S. cerevisiae deletion strains, locus YCL061C, strain MRC1 (second series), stronger effect = lower value
  normalized growth: 1.01
[1]
  normalized growth: 1
S. cerevisiae deletion strains, locus YER002W, strain NOP16, stronger effect = lower value
  normalized growth: 1
S. cerevisiae deletion strains, locus YMR307W, strain GAS1, stronger effect = lower value
  normalized growth: 1.02
[2]
  normalized growth: 0.999
S. cerevisiae deletion strains, locus YNL175C, strain NOP13, stronger effect = lower value
  normalized growth: 1.03
S. cerevisiae deletion strains, locus YNL197C, strain WHI3, stronger effect = lower value
  normalized growth: 1.02
S. cerevisiae deletion strains, locus YNL224C, strain SQS1, stronger effect = lower value
  normalized growth: 1.02
S. cerevisiae deletion strains, locus YOR083W, strain WHI5 (second series), stronger effect = lower value
  normalized growth: 1.03
[3]
  normalized growth: 1.02

## O=S(=O)(CS(=O)(=O)Oc1ccc(Cl)c(Cl)c1)Oc1ccc(Cl)c(Cl)c1
S. cerevisiae deletion strains, locus YAR019C, strain CDC15, stronger effect = lower value
  normalized growth: 0.95
S. cerevisiae deletion strains, locus YBL105C, strain PKC1, stronger effect = lower value
  normalized growth: 0.944
S. cerevisiae deletion strains, locus YBR135W, strain CKS1, stronger effect = lower value
  normalized growth: 0.947
S. cerevisiae deletion strains, locus YBR136W, strain MEC1, stronger effect = lower value
  normalized growth: 0.946
S. cerevisiae deletion strains, locus YBR160W, strain CDC28, stronger effect = lower value
  normalized growth: 0.946
S. cerevisiae deletion strains, locus YDL017W, strain CDC7, stronger effect = lower value
  normalized growth: 0.937
S. cerevisiae deletion strains, locus YDL028C, strain MPS1, stronger effect = lower value
  normalized growth: 0.946
[4]
  normalized growth: 0.971
S. cerevisiae deletion strains, locus YDL108W, strain KIN28, stronger effect = lower value
  normalized growth: 0.937
S. cerevisiae deletion strains, locus YDL132W, strain cdc53, stronger effect = lower value
  normalized growth: 0.968
S. cerevisiae deletion strains, locus YDL214C, strain PRR2, stronger effect = lower value
  normalized growth: 0.986
S. cerevisiae deletion strains, locus YDR052C, strain DBF4, stronger effect = lower value
  normalized growth: 0.937
S. cerevisiae deletion strains, locus YDR054C, strain cdc34, stronger effect = lower value
  normalized growth: 0.932
S. cerevisiae deletion strains, locus YDR226W, strain ADK1, stronger effect = lower value
  normalized growth: 0.913
S. cerevisiae deletion strains, locus YDR477W, strain SNF1, stronger effect = lower value
  normalized growth: 0.966
S. cerevisiae deletion strains, locus YER123W, strain YCK3, stronger effect = lower value
  normalized growth: 0.989
S. cerevisiae deletion strains, locus YER133W, strain GLC7, stronger effect = lower value
  normalized growth: 0.969
S. cerevisiae deletion strains, locus YFL009W, strain cdc4, stronger effect = lower value
  normalized growth: 0.931
S. cerevisiae deletion strains, locus YFL029C, strain CAK1, stronger effect = lower value
  normalized growth: 0.95
S. cerevisiae deletion strains, locus YFR003C, strain YPI1, stronger effect = lower value
  normalized growth: 0.944
S. cerevisiae deletion strains, locus YFR019W, strain FAB1, stronger effect = lower value
  normalized growth: 0.946
S. cerevisiae deletion strains, locus YFR028C, strain CDC14, stronger effect = lower value
  normalized growth: 0.97
S. cerevisiae deletion strains, locus YGR040W, strain KSS1, stronger effect = lower value
  normalized growth: 0.983
S. cerevisiae deletion strains, locus YGR052W, strain FMP48, stronger effect = lower value
  normalized growth: 1.02
S. cerevisiae deletion strains, locus YGR092W, strain DBF2, stronger effect = lower value
  normalized growth: 0.905
[5]
  normalized growth: 0.85 (active)
S. cerevisiae deletion strains, locus YHR079C, strain IRE1, stronger effect = lower value
  normalized growth: 0.918
S. cerevisiae deletion strains, locus YHR082C, strain KSP1, stronger effect = lower value
  normalized growth: 1.03
S. cerevisiae deletion strains, locus YHR205W, strain SCH9, stronger effect = lower value
  normalized growth: 0.756
S. cerevisiae deletion strains, locus YIL147C, strain SLN1, stronger effect = lower value
  normalized growth: 0.943
S. cerevisiae deletion strains, locus YJL095W, strain BCK1, stronger effect = lower value
  normalized growth: 0.935
S. cerevisiae deletion strains, locus YJL128C, strain PBS2, stronger effect = lower value
  normalized growth: 0.969
S. cerevisiae deletion strains, locus YJL157C, strain FAR1, stronger effect = lower value
  normalized growth: 0.959
S. cerevisiae deletion strains, locus YJR016C, strain ILV3, stronger effect = lower value
  normalized growth: 0.951
S. cerevisiae deletion strains, locus YJR066W, strain TOR1 (second series), stronger effect = lower value
  normalized growth: 0.994
S. cerevisiae deletion strains, locus YJR066W, strain TOR1, stronger effect = lower value
  normalized growth: 1.03
S. cerevisiae deletion strains, locus YKL048C, strain ELM1, stronger effect = lower value
  normalized growth: 0.963
S. cerevisiae deletion strains, locus YKL067W, strain YNK1, stronger effect = lower value
  normalized growth: 0.983
S. cerevisiae deletion strains, locus YKL101W, strain HSL1, stronger effect = lower value
  normalized growth: 0.981
S. cerevisiae deletion strains, locus YKL193C, strain SDS22, stronger effect = lower value
  normalized growth: 0.944
S. cerevisiae deletion strains, locus YKL203C, strain TOR2, stronger effect = lower value
  normalized growth: 1.05
S. cerevisiae deletion strains, locus YLR113W, strain HOG1, stronger effect = lower value
  normalized growth: 0.962
S. cerevisiae deletion strains, locus YLR133W, strain CKI1, stronger effect = lower value
  normalized growth: 0.961
S. cerevisiae deletion strains, locus YLR403W, strain SFP1, stronger effect = lower value
  normalized growth: 0.823
S. cerevisiae deletion strains, locus YML070W, strain DAK1, stronger effect = lower value
  normalized growth: 0.991
S. cerevisiae deletion strains, locus YMR001C, strain CDC5, stronger effect = lower value
  normalized growth: 0.94
S. cerevisiae deletion strains, locus YMR205C, strain PFK2 (second series), stronger effect = lower value
  normalized growth: 0.972
S. cerevisiae deletion strains, locus YMR277W, strain FCP1, stronger effect = lower value
  normalized growth: 0.949
S. cerevisiae deletion strains, locus YNL006W, strain LST8, stronger effect = lower value
  normalized growth: 0.967
S. cerevisiae deletion strains, locus YNL020C, strain ARK1, stronger effect = lower value
  normalized growth: 0.955
S. cerevisiae deletion strains, locus YNL161W, strain CBK1, stronger effect = lower value
  normalized growth: 0.949
S. cerevisiae deletion strains, locus YNL183C, strain NPR1, stronger effect = lower value
  normalized growth: 1.09
S. cerevisiae deletion strains, locus YNL207W, strain RIO2, stronger effect = lower value
  normalized growth: 0.941
S. cerevisiae deletion strains, locus YNL222W, strain SSU72, stronger effect = lower value
  normalized growth: 0.955
S. cerevisiae deletion strains, locus YNL307C, strain MCK1 (second series), stronger effect = lower value
  normalized growth: 0.961
S. cerevisiae deletion strains, locus YOL078W, strain AVO1, stronger effect = lower value
  normalized growth: 0.946
S. cerevisiae deletion strains, locus YOL136C, strain PFK27, stronger effect = lower value
  normalized growth: 0.949
S. cerevisiae deletion strains, locus YOR061W, strain CKA2, stronger effect = lower value
  normalized growth: 0.984
S. cerevisiae deletion strains, locus YOR119C, strain RIO1, stronger effect = lower value
  normalized growth: 1.05
S. cerevisiae deletion strains, locus YOR231W, strain MKK1, stronger effect = lower value
  normalized growth: 1.07
S. cerevisiae deletion strains, locus YOR329C, strain SCD5, stronger effect = lower value
  normalized growth: 0.951
S. cerevisiae deletion strains, locus YPL031C, strain PHO85, stronger effect = lower value
  normalized growth: 0.948
S. cerevisiae deletion strains, locus YPL153C, strain RAD53, stronger effect = lower value
  normalized growth: 0.974
S. cerevisiae deletion strains, locus YPL204W, strain HRR25, stronger effect = lower value
  normalized growth: 0.945
S. cerevisiae deletion strains, locus YPL209C, strain IPL1, stronger effect = lower value
  normalized growth: 0.949
S. cerevisiae deletion strains, locus YPL256C, strain CLN2, stronger effect = lower value
  normalized growth: 0.945
S. cerevisiae deletion strains, locus YPR025C, strain CCL1, stronger effect = lower value
  normalized growth: 0.956
S. cerevisiae deletion strains, locus YPR106W, strain ISR1, stronger effect = lower value
  normalized growth: 0.942
S. cerevisiae deletion strains, locus YPR111W, strain DBF20, stronger effect = lower value
  normalized growth: 0.938
S. cerevisiae deletion strains, strain NNK1, stronger effect = lower value
  normalized growth: 0.956
S. cerevisiae deletion strains, strain TSCII, stronger effect = lower value
  normalized growth: 0.945

## O=S(=O)(Oc1cc(Cl)cc(Cl)c1)c1cccc(S(=O)(=O)Oc2cc(Cl)cc(Cl)c2)c1
S. cerevisiae deletion strains, locus YAL013W, strain DEP1, stronger effect = lower value
  normalized growth: 1.01
S. cerevisiae deletion strains, locus YBR229C, strain ROT2, stronger effect = lower value
  normalized growth: 1.01
S. cerevisiae deletion strains, locus YCL061C, strain MRC1, stronger effect = lower value
  normalized growth: 1.01
[4]
  normalized growth: 1.01
S. cerevisiae deletion strains, locus YDL134C, strain PPH21, stronger effect = lower value
  normalized growth: 1.01
[1]
  normalized growth: 1
S. cerevisiae deletion strains, locus YEL061C, strain CIN8, stronger effect = lower value
  normalized growth: 1.01
S. cerevisiae deletion strains, locus YGR078C, strain PAC10, stronger effect = lower value
  normalized growth: 1.02
[5]
  normalized growth: 1.04
S. cerevisiae deletion strains, locus YHR087W, strain rtc3, stronger effect = lower value
  normalized growth: 0.996
S. cerevisiae deletion strains, locus YJR043C, strain POL32, stronger effect = lower value
  normalized growth: 1
S. cerevisiae deletion strains, locus YJR075W, strain HOC1, stronger effect = lower value
  normalized growth: 0.988
S. cerevisiae deletion strains, locus YLR039C, strain RIC1, stronger effect = lower value
  normalized growth: 1.1
S. cerevisiae deletion strains, locus YLR058C, strain SHM2 (second series), stronger effect = lower value
  normalized growth: 0.998
S. cerevisiae deletion strains, locus YLR085C, strain ARP6, stronger effect = lower value
  normalized growth: 1.06
S. cerevisiae deletion strains, locus YLR262C, strain YPT6, stronger effect = lower value
  normalized growth: 1.02
S. cerevisiae deletion strains, locus YML094W, strain GIM5, stronger effect = lower value
  normalized growth: 1.01
S. cerevisiae deletion strains, locus YMR219W, strain ESC1, stronger effect = lower value
  normalized growth: 0.998
S. cerevisiae deletion strains, locus YMR263W, strain SAP30, stronger effect = lower value
  normalized growth: 0.992
[2]
  normalized growth: 1.01
S. cerevisiae deletion strains, locus YNL298W, strain CLA4 (second series), stronger effect = lower value
  normalized growth: 1.07
S. cerevisiae deletion strains, locus YNL322C, strain KRE1, stronger effect = lower value
  normalized growth: 1.01
S. cerevisiae deletion strains, locus YNR030W, strain Alg12, stronger effect = lower value
  normalized growth: 1.01
S. cerevisiae deletion strains, locus YOL006C, strain TOP1, stronger effect = lower value
  normalized growth: 1.06
[3]
  normalized growth: 1.01
S. cerevisiae deletion strains, locus YPL241C, strain CIN2, stronger effect = lower value
  normalized growth: 1.03
S. cerevisiae deletion strains, locus YPR135W, strain CTF4, stronger effect = lower value
  normalized growth: 1.01
S. cerevisiae strains, strain wild type, stronger effect = lower value
  normalized growth: 1.04
